Reference: PMC4336329 (PLoS ONE, 2015)
The campaign covered roughly 310,000 compounds. About 14,000 (4.5%) showed an effect of 50% or more. Effects have a minus sign here. The sample as a whole holds a higher share of strong results than the screen did.

molecular target: human ether-à-go-go-related gene (hERG) potassium channel (human, UniProt Q12809); assay: primary screen, population patch clamp on CHO cells stably expressing hERG; higher = less effect of the substance
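Also: peak tail current of the secondary pulse compared with the same well before compound.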

Chain of human ether-à-go-go-related gene (hERG) potassium channel (Q12809 whole entry, looked up): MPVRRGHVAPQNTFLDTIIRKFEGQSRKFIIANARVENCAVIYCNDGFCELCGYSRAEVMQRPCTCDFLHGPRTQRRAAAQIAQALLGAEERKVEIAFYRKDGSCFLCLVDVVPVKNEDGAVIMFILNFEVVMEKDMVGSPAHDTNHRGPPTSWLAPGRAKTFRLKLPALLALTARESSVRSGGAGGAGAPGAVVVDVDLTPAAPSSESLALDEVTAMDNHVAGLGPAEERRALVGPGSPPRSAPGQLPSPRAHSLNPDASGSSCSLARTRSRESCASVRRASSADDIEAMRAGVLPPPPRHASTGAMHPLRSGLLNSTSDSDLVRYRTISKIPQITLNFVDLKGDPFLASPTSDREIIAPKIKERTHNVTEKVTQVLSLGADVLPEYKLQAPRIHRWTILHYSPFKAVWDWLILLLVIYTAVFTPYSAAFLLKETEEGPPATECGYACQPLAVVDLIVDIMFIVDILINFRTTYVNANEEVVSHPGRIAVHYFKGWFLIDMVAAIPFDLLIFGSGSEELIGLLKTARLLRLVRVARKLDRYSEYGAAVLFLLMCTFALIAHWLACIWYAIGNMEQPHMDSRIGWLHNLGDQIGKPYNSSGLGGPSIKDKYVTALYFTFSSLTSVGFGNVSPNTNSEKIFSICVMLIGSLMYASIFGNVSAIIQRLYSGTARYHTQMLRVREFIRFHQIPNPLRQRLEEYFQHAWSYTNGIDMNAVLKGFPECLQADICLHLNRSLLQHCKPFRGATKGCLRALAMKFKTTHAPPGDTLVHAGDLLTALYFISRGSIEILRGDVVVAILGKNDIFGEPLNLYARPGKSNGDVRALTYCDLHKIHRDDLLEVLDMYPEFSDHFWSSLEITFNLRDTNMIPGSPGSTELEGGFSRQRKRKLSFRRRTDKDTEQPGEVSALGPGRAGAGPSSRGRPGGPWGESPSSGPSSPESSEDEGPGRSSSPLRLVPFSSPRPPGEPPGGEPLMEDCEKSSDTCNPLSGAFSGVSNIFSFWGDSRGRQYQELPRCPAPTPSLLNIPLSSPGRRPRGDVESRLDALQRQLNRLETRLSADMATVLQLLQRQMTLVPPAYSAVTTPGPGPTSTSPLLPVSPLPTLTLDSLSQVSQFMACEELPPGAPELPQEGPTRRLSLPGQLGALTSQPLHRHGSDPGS

Structure (SMILES) | hERG current change (%, negative = inhibition) at 10uM [%]
CCC(=O)N=c1sc2ccccc2n1-c1ccccc1 | 17.8
Cc1ccc(OCC(=O)Nc2ccccc2F)cc1 | -0.548
COc1cccc(C(C2C(=O)CC(C)(C)CC2=O)C2C(=O)CC(C)(C)CC2=O)c1 | 21.2
CCn1ccnc1CN1CCCC(C(=O)c2cc(Cl)ccc2OC)C1 (stereo not shown) | -73.3
O=[N+]([O-])c1ccccc1CNC1CCCc2ccccc21 (stereo not shown) | -5.95
O=C1CN(C(=O)/C=C/c2ccccc2F)c2ccccc2N1 | -2.56
NCCSc1c(-c2ccc(Cl)cc2)[nH]c2ccccc12 | -84.3
Cc1ccccc1OCC(=O)N(Cc1nnc(-c2ccc(Cl)cc2)o1)C(C)C | -53.5
CCN(CC)CC(O)c1ccc(C2CCCC2)cc1.Cl (stereo not shown) | -63
Cc1ccc(C(=O)c2sc3c(c2N)c(=O)[nH]c(=O)n3CCc2ccccc2)cc1 | 12.2
Br.COc1ccc(C2=CSC3=NCCN23)cc1OC | -6.58
CCN(CC)CCCN=Cc1c(O)n(-c2ccc(C)cc2)c(=O)c2ccccc12 | -5.54
CCOc1ccc(-c2cc(C(=O)N3CCN(c4ccccn4)CC3)c3ccccc3n2)cc1 | 2.79
Cc1ccc(C(=O)Nc2ccccc2N2CCN(C(=O)C(C)C)CC2)cc1 | -19.1
COc1ccc(C(=O)Nc2nc(C)c(C(C)=O)s2)cc1S(=O)(=O)N1CCOCC1 | 0.765
O=C(COc1cccc2cccnc12)N/N=C1\SCC(=O)N1Cc1ccccc1 | -44.8
O=C(NCc1ccccc1)C(=O)NCC1OCCN1C(=O)c1cccs1 (stereo not shown) | -65.3
CN(Cc1ccccc1)CC(O)COc1ccc(CNCc2cc3ccccc3s2)cc1 (stereo not shown) | -25.7
CCOc1ccc2c(C)nc(NC3=NC(C)(C)C=C(C)N3)nc2c1 | -45
O=C(Cc1ccc(Cl)cc1)Nc1ccc(C(=O)N2CCCCC2)cc1 | 14.5
O=S1(=O)CCN(Cc2ccc(Cl)c(Cl)c2)CC1 | 6.46
CCOC(=O)c1c(C)[nH]c(C)c1S(=O)(=O)N(C)CC(=O)NCc1cccc(C)c1 | -13.3
CCOc1ccc(CCNC(=O)C2CCN(c3nn4c(=O)cc(C)nc4s3)CC2)cc1OCC | -8.23

Structure (SMILES) | hERG current change (%, negative = inhibition) at 10uM [%]
CC(OC(=O)CC1CC2CCC1C2)C(=O)Nc1ccc(C(N)=O)cc1 (stereo not shown) | -16
CN(C)N1C(N)=C(C#N)C(c2cccc(Cl)c2)C2=C1CCCC2=O (stereo not shown) | -26.2
CCC(=O)c1ccc(OCC(O)CN2CCN(C(c3ccccc3)c3ccccc3)CC2)cc1 (stereo not shown) | -67.2
CC(NC(=O)NC1CCCCC1)C(c1cccs1)N1CCN(Cc2ccccc2)CC1 (stereo not shown) | -56.7
Cc1ccc2c(c1)N(C(=O)CCC(=O)N1CCN(c3ccccc3)CC1)CCO2 | -43.8
CC1CCCN(CCCNC(=O)c2nn(C)c3c2CSc2ccccc2-3)C1 (stereo not shown) | -72.5
CCOc1ccccc1NC(=O)Cn1c(=O)c2ccccc2n(CC)c1=O | -11.7
COc1ccc(CCn2c(-c3ccco3)nc3nc4ccccc4nc32)cc1 | -3.77
CC(=O)N1CCN(Cc2nc3cc(NC(=O)c4cccc(Br)c4)ccc3n2C)CC1 | -70
NC(=O)N/N=C/c1cn(-c2ccccc2)nc1-c1ccccc1 | -6.63
O=C(O)c1ccccc1-c1cc2ccccc2[nH]1 | 19.7
O=C(NCCSc1ccccc1)c1ccc(Br)cc1 | 13.5
COc1ccc2sc(N(CCCN(C)C)C(=O)c3nc4ccccc4s3)nc2c1.Cl | -5.36
Cc1cc(C(=O)Nc2ccc3ccccc3c2)c(C)o1 | 6.68
O=C(COC(=O)C1=COCCO1)Nc1cccc(S(=O)(=O)N2CCOCC2)c1 | 10.8
O=C(COc1cccc(-n2cnnn2)c1)N1CCOCC1 | 2.13
CCOc1ccc(CCNC(=O)COC(=O)/C=C/c2ccco2)cc1OCC | 12.9
O=C(CCN1C(=O)c2ccccc2C1=O)N1CCN(C(=O)c2ccccc2)CC1 | 0.00878
Cn1c(-c2ccccc2)cnc1NCc1cccc([N+](=O)[O-])c1 | -72
Cn1c(N2CCN(c3ccccn3)CC2)nc2c1c(=O)n(Cc1ccc(Cl)cc1)c(=O)n2C | -18
Cc1ccc(CN2C3CCCC2CC(NC(=O)Nc2cccc(F)c2)C3)cc1 (stereo not shown) | -85.7
Cc1ccc(C(=O)Nc2ccc(N3CCN(S(C)(=O)=O)CC3)cc2)cc1 | 4.23
CCc1cccc2c(C(=O)CCl)c[nH]c12 | -14.3
